From PubChem
Most compounds without a hit are left out; they make up all but 2.2% or so of the library.
SUMO Mot1 rescue = inhibitors of SUMOylation pathway: yeast Mot1-301 growth rescue; S. cerevisiae Mot1-301 growth rescue, ATP luminescence, 38.5C; percent above DMSO median, 100 means doubled; growth rescue, % at 18.8 µM; 1% of 320,000 active; AID 2716;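 active means every valid replicate shows activation above 250% relative to neutral control wells; inactive means the rest, any valid replicate at or below 250%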;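 further: OY570 slx delta 5 strain wells were the positive control but not used for scaling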
SKN-1 inh = inhibitors of C. elegans SKN-1. C. elegans VP596 Pgst-4::GFP/RFP ratio, acrylamide-induced, 24 h. inhibition, % at 21.8 µM. 0.49% of 360,000 active. AID 624304;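 active means interference check ratio from 0.5 to 1.5 plus GFP to RFP signal ratio inhibition reaching or exceeding a fixed threshold, cut at about 30% in these data, passing the limit was not always enough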
Efflux pump mplx = inhibitors of Candida antifungal efflux pumps expressed in yeast; S. cerevisiae Candida pump triplex, Nile Red efflux; inhibition, % at 10 µM; AID 485275; 0.44% of 330,000 active;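 active means plate passing quality check with inhibition over a set limit, or well fluorescence over plate mean plus 4 SD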;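 further: Nile Red retained in pooled yeast measured as flow cytometry median fluorescence; 0% = buffer negative control and 100% = Enniatin B positive control; higher means more Nile Red kept so more efflux inhibition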
HGIII-sPLA2 inh = Inhibits HGIII-sPLA2 liposome hydrolysis, primary screen; Q9NZ20; QFRET BODIPY PC-A2 liposome hydrolysis, fluorescence; inhibition, % at 12.2 µM; 0.56% of 370,000 active; AID 743126;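 active means inhibition above mean plus 3 SD of compounds lying within the high and low control bounds, cut at about 19% in these data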;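 further: 0% = median of test compound wells and 100% = no enzyme DMSO wells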
Target sequence (Q9NZ20 whole entry, looked up): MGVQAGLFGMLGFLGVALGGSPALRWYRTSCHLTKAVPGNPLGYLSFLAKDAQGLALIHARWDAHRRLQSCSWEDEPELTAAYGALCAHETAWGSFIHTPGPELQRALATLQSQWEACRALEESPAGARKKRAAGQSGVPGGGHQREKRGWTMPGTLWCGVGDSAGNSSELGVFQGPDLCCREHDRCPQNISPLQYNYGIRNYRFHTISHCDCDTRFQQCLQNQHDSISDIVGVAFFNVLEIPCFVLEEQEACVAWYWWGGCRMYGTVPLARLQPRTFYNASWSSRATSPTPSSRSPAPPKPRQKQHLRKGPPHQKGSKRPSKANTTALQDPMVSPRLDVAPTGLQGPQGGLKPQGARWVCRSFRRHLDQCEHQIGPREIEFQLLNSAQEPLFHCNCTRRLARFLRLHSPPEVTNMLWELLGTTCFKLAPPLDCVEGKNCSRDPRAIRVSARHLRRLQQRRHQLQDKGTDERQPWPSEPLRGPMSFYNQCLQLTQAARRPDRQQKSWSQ
Mot1 SUMO dose = SUMO pathway inhibitors in yeast Mot1-301 growth; growth activity, percent, % at 42 µM; AID 493004; shares compounds with SUMO Mot1 rescue; S. cerevisiae Mot1-301 galactose growth, ATP luminescence, 24 h; -100 = growth of slx-deleted rescue strain; 2,300 tested, under 10 active;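 active means Signal drops as the depositor expects, and the fitted half-maximal dose is no more than ten times the top valid tested dose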;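 further: more negative values mean stronger growth rescue toward the control strain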
Active calls of the source: *.

What do the screens show for `Cn1nc(C(C)(C)C)c([N+](=O)[O-])c1C(=O)N1CCOCC1`?
SUMO Mot1 rescue: 10; SKN-1 inh: 14; Efflux pump mplx: 0; HGIII-sPLA2 inh: 4

How did O=c1nc(-c2ccccc2)cn[nH]1 do in these assays?
SUMO Mot1 rescue: 570*; SKN-1 inh: 9; Efflux pump mplx: 0; HGIII-sPLA2 inh: -2; Mot1 SUMO dose: 0

Results for O=C1/C(=C/c2ccccc2)SC(=S)N1C1CCS(=O)(=O)C1 (centres undefined) ?
SUMO Mot1 rescue: -14; SKN-1 inh: -1; Efflux pump mplx: 0; HGIII-sPLA2 inh: -1

How did COC(=O)c1cc(-c2cc3ccccc3s2)c(=O)n2c1CCC2 do in these assays?
HGIII-sPLA2 inh: -3

What do the screens show for `CCC(C)c1ccc(S(=O)(=O)N2CCN(C(=O)COc3ccc4c(C)cc(=O)oc4c3)CC2)cc1` (centres undefined)?
SUMO Mot1 rescue: 524*; SKN-1 inh: 13; Efflux pump mplx: 0; HGIII-sPLA2 inh: 4; Mot1 SUMO dose: 0

Results for Cc1cccc(-c2nnc(-c3ccccc3)o2)c1 ?
SUMO Mot1 rescue: 14; SKN-1 inh: 30; Efflux pump mplx: 0; HGIII-sPLA2 inh: -2

How did CSc1ncccc1C(=O)NC1CCCc2c1cnn2-c1ccc(C)c(C)c1 (centres undefined) do in these assays?
SUMO Mot1 rescue: 458*; SKN-1 inh: -10; Efflux pump mplx: 0; HGIII-sPLA2 inh: -6; Mot1 SUMO dose: 1

Results for Cc1ccc2nc(-c3ccccc3)cn2c1 ?
SUMO Mot1 rescue: -48; SKN-1 inh: 19; Efflux pump mplx: 0; HGIII-sPLA2 inh: 1

Results for CCN(CC)C(=O)CC[C@H]1CC[C@]2(CCCN(C3CCCCC3)C2)O1 ?
HGIII-sPLA2 inh: 5

Results for CCc1cc(C(=O)Nc2cc(S(=O)(=O)N3CCOCC3)ccc2N2CCN(CC)CC2)sc1C ?
SKN-1 inh: 7; HGIII-sPLA2 inh: -9

What do the screens show for `CC1CCN(CCCCOc2cccc(C(C)C)c2)CC1`?
SUMO Mot1 rescue: 408*; SKN-1 inh: -8; Efflux pump mplx: 0; HGIII-sPLA2 inh: 3; Mot1 SUMO dose: -1

What do the screens show for `O=C(c1ccc(COc2ccccc2Cl)o1)N1N=C(C(F)F)CC1(O)C(F)F` (centres undefined)?
SUMO Mot1 rescue: 438*; SKN-1 inh: -2; Efflux pump mplx: 0; HGIII-sPLA2 inh: -16; Mot1 SUMO dose: 0

Results for Cc1cccn2c(=O)c3cc(C(=O)NCc4cccnc4)c(=N)n(C(C)C)c3nc12 ?
SUMO Mot1 rescue: 759*; SKN-1 inh: 7; Efflux pump mplx: 0; HGIII-sPLA2 inh: 2; Mot1 SUMO dose: 0

How did Cn1c(=O)c2c(nc(OC3CCCC3)n2C)n(C)c1=O do in these assays?
SKN-1 inh: 0; HGIII-sPLA2 inh: -2

How did O=C(CC12CC3CC(CC(C3)C1)C2)NCC(c1ccc(F)cc1)N1CCOCC1 (centres undefined) do in these assays?
SKN-1 inh: -3; Efflux pump mplx: 0; HGIII-sPLA2 inh: -3

What do the screens show for `CC1=CC2=NC(=O)/C(=C\c3cc(C)n(-c4cccc(Cl)c4)c3C)C(=N)N2O1`?
SUMO Mot1 rescue: 11; SKN-1 inh: 8; Efflux pump mplx: -1; HGIII-sPLA2 inh: 7

Results for O=C(CNc1ccccc1Cl)N/N=C1\CCCc2ccccc21 ?
SUMO Mot1 rescue: 60; SKN-1 inh: 4; Efflux pump mplx: 0; HGIII-sPLA2 inh: 13

What do the screens show for `CCOC(=O)N1CCN(C(=O)c2ccc(OC)c(OC)c2)CC1`?
SUMO Mot1 rescue: active; SKN-1 inh: -7; Efflux pump mplx: 0; HGIII-sPLA2 inh: 12; Mot1 SUMO dose: 1

Results for Cc1ccc(NS(=O)(=O)c2cc(C(=O)Nc3cccc([N+](=O)[O-])c3)ccc2C)cc1 ?
SUMO Mot1 rescue: 476*; SKN-1 inh: 3; Efflux pump mplx: 0; HGIII-sPLA2 inh: 1; Mot1 SUMO dose: 1

What do the screens show for `CC(=O)c1cccc(NC(=O)/C(=C/c2ccncc2)NC(=O)c2ccccc2)c1`?
SUMO Mot1 rescue: 0; SKN-1 inh: -7; Efflux pump mplx: 0; HGIII-sPLA2 inh: 2

Results for CC(=O)c1ccc(NC(=O)CC(C)S(=O)(=O)c2ccc3c(c2)CCN3C(C)=O)cc1 (centres undefined) ?
SUMO Mot1 rescue: -7; SKN-1 inh: 14; Efflux pump mplx: 0; HGIII-sPLA2 inh: -4

What do the screens show for `C(=N\Nc1ccc2nncn2n1)/c1ccccn1`?
SUMO Mot1 rescue: 499*; SKN-1 inh: 12; Efflux pump mplx: 0; HGIII-sPLA2 inh: 0; Mot1 SUMO dose: 0

How did CC(=O)Nc1ccc(S(=O)(=O)Nc2cccc(-c3ccc4nncn4n3)c2)cc1 do in these assays?
SUMO Mot1 rescue: 528*; SKN-1 inh: 9; Efflux pump mplx: 0; HGIII-sPLA2 inh: 4; Mot1 SUMO dose: 0

How did Cc1cc(C)n(-c2nc(-c3cccc(Cl)c3)cs2)n1 do in these assays?
SUMO Mot1 rescue: 434*; SKN-1 inh: 5; Efflux pump mplx: 0; HGIII-sPLA2 inh: 1; Mot1 SUMO dose: 1

What do the screens show for `Cc1nc(CN(C)C(=O)CC2C(=O)NCCN2Cc2ccc(-c3ccccc3)cc2)cs1` (centres undefined)?
SUMO Mot1 rescue: -16; SKN-1 inh: 5; Efflux pump mplx: 0; HGIII-sPLA2 inh: -3

Results for CCCC1=C(C(=O)OCC)C(/C=C/c2ccccc2)n2ncnc2N1 (centres undefined) ?
SUMO Mot1 rescue: 249; SKN-1 inh: 8; Efflux pump mplx: 0

How did C=CCN1c2ccccc2[C@]23C[C@@H](C(=O)OC)N=C2NC(C(=O)OC)=C(C(=O)OC)[C@H]13 do in these assays?
SUMO Mot1 rescue: 834*; SKN-1 inh: 8; Efflux pump mplx: 0; HGIII-sPLA2 inh: 3; Mot1 SUMO dose: -1

Results for CC1=C(C#N)S(=O)(=O)C(C#N)C(c2ccccc2)C1 (centres undefined) ?
SUMO Mot1 rescue: 502*; SKN-1 inh: 16; Efflux pump mplx: 0; HGIII-sPLA2 inh: -23; Mot1 SUMO dose: -1

What do the screens show for `Cc1ccc(S(=O)(=O)Nc2ccc(NC(=O)CN3CCCCC3)cc2)cc1`?
SUMO Mot1 rescue: 5; SKN-1 inh: 6; Efflux pump mplx: 0; HGIII-sPLA2 inh: -19

Results for O=[N+]([O-])c1nn(-c2ccc(Cl)cc2)n(O)c1=NCc1ccccc1Cl ?
SUMO Mot1 rescue: active; SKN-1 inh: 22; Efflux pump mplx: 0; HGIII-sPLA2 inh: -3; Mot1 SUMO dose: -1

Results for Cn1c(=O)c2c(ncn2CC(=O)OCC(=O)Nc2ccc(Cl)cc2)n(C)c1=O ?
SUMO Mot1 rescue: 847*; SKN-1 inh: 14; Efflux pump mplx: -4; HGIII-sPLA2 inh: 2; Mot1 SUMO dose: 0
